Pf Dd2 inh – blocks in vitro growth of P. falciparum Dd2; P. falciparum Dd2 growth, SYBR Green, 72 h; Potency, µM (series often up to 28.9 µM), hits mostly inhibitors; hit rate 4.3% among 120,000; active = well fitted inhibition curve with a large enough effect; note: nearly all actives have a fitted effect of over 65% in size
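Readout: SYBR Green fluorescence, 485 nm excitation, 535 nm emission, after ~16 h lysis at 37C. Before that, Dd2-infected red cells (2.5% hematocrit) grew 72 h with compound, 29 uM top final concentration.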
Large screens that a line does not name were inactive. This is one part of a sample in which hits are shown more often than they occur.

CCOC(=O)N1CCc2c(sc(NCc3cccs3)c2C(=O)Nc2cc(Cl)ccc2OC)C1	Pf Dd2 inh 8.9µM
Cn1cc(CN2CCCC23CCN(c2ccc(C(F)(F)F)cn2)CC3)cc1C#N	Pf Dd2 inh 5.01µM
Cc1cn2nc(C(=O)NC3CCCC3)cc2c(N2CCCC2)n1	none
CCOc1ccc(Cl)cc1CN(C)Cc1cc2n(n1)CCCNC2	Pf Dd2 inh 5.6µM
O=C(Nc1ccc(-c2nnc3n2CCCC3)cc1)c1nccc2ccccc12	none
COc1ccccc1-c1nc2nccc(-c3ccc(Br)s3)n2n1	none
CCc1ccc(C2=CC(c3cccc(OC)c3OC)n3c(nc4ccccc43)N2)cc1 (configuration not stated)	Pf Dd2 inh 8.9µM
COC[C@@H]1CN(c2cnccn2)C[C@H]1C(=O)NCc1ccccc1OC	none
CC(=O)N1C[C@@H](C(=O)N2CCN(c3ccccn3)CC2)[C@H](c2nc(C)no2)C1	none
Cc1ccc(NC(=O)CSc2nc3n[nH]c(C)c3c(=N)n2-c2ccccc2C)cc1C	Pf Dd2 inh 8.91µM
Cc1ccc(Cc2c(C)nc3c(-c4ccccc4)c(C)[nH]n3c2=O)cc1	none
Cc1ccc(-c2noc([C@@H]3CCCN3C(=O)c3ccc(Cl)cc3)n2)cc1	none
COCCC1(C(=O)O)CCN(c2ccnc3c(C(F)(F)F)cccc23)CC1	none
c1coc(CNC2(Cc3cc(CN4CCOCC4)on3)COC2)c1	none
Cc1ccc(-c2cc3c(ccn3Cc3cccnc3)c(C3=CCOCC3)n2)cn1	none
Cc1cn2nc(C(=O)N3CCC(NC(=O)c4ccc(F)c(F)c4)CC3)cc2c(=O)[nH]1	none
Cc1oc2ccc(O)c(CN3CCCC(C)C3)c2c1C(=O)Nc1ccccc1 (configuration not stated)	Pf Dd2 inh 0.89µM
O=C(CCc1cc2n(n1)CCCNC2)Nc1ccc(-n2cncn2)cc1	none
CC(=O)N1CCCc2ccc(NS(=O)(=O)c3ccc(C)c(C)c3)cc21	none
CC(C)c1ccc(N2C(=S)N[C@H]3[C@@H](O)[C@H](O)C[C@@H](C(=O)N(C)Cc4ccccc4)[C@H]32)cc1	Pf Dd2 inh 12.6µM
O=c1[nH]nc2n1CCN(Cc1ccc(F)c(Br)c1)CC2	none
CCCCn1cc(S(=O)(=O)c2ccc(OC)cc2)c(=O)c2cc(F)c(N3CCCC3)cc21	none
COc1ccc(-c2nc(C(C)C)nc3c2CN([S+](=O)([O-])c2cccs2)CC3)cc1	Pf Dd2 inh 5.01µM
CC(C)c1nc(CN(C)C(=O)c2cc(COc3ccccc3)[nH]n2)no1	none
CC(C)c1nnsc1CNC(=O)C1CCC(=O)N(CC2CCCCC2)C1 (configuration not stated)	none
Cc1ccc2nc(C3CCN(Cc4cccc(-c5ccsc5)c4)CC3)[nH]c(=O)c2c1	none
Cc1ccc(N2C(=O)[C@@H]3C[C@@H](NC(=O)c4cccn4C)CCN3C2=O)cc1	none
Cc1ccc(C)c(N2CCN(C(=O)C3CCN(S(=O)(=O)c4ccc5[nH]c(=O)oc5c4)CC3)CC2)c1	Pf Dd2 inh 5.6µM
Cc1ccc(-n2c(/C=C/c3cc(Br)cs3)nc3ccccc3c2=O)cc1C	none
CC1=C(C(=O)NC(C)(C)C)C(c2ccc(Cl)cc2)N2C(CC(=O)N3CCCC3)=CSC2=N1 (configuration not stated)	none
CCOc1cccc2cc(-c3nnc(Nc4ccc(F)c(Cl)c4)s3)c(=O)oc12	none
CCOc1cc(=O)n2c(c1C(=O)N(CC)Cc1ccncc1)CCCCC2	none
O=C1CCN(C(=O)c2cc(C3CC3)[nH]n2)CCCCCCN1	none
COc1cccc(C(=O)NC2CCN(C(=O)c3cc4c(=O)[nH]c(C)cn4n3)CC2)c1	none
O=C1NCCCCCN(C(=O)COc2ccccc2)[C@H]2CCC[C@@H]12	none
COc1cc(NC(=O)Cn2cc(S(=O)(=O)c3ccccc3)c(=O)c3ccccc32)cc(OC)c1	none
O=C(CCc1ccc(O)cc1)N[C@H]1CC[C@H](Nc2nccc(-c3cccnc3)n2)C1	Pf Dd2 inh 11µM
O=c1cc(N2CCOCC2)oc2c(NC3CCOCC3)nccc12	none
COCCC(=O)N1CCC(N2C[C@H](O)C[C@H]2C(=O)NCc2cccc(OC)c2)CC1	none
Cc1ccc(C2CCN(C(=O)Nc3ccc(Cl)cc3)C2)cc1 (configuration not stated)	none
CCn1cc(S(=O)(=O)c2ccccc2)c(=O)c2cc(F)c(F)cc21	none
CCc1nc(-c2c3n(c(=O)n(Cc4cc(F)ccc4F)c2=O)CCCC3)no1	none
COCCNc1nc2c(S(=O)(=O)c3ccccc3)nnn2c2ccc(Cl)cc12	none
O=C(CCc1conc1-c1cccc(F)c1)NCc1ccc(F)cc1	none
COc1ccc(-c2n[nH]c3c2C(c2ccccn2)N(C)C3=O)cc1 (configuration not stated)	none
Cc1cc(C)n(CCC(=O)N2C[C@@H](CO)[C@H](c3nc(C)no3)C2)n1	none
Cn1nc(C(=O)N2CC[C@H](CO)[C@H](NC(=O)C3CC3)C2)c2ccccc21	none
O=C(c1ccc2c(c1)OCO2)N1CCC2(CC1)COc1ccccc1CN2	Pf Dd2 inh 1.26µM
CCc1ccc(CNC(=O)c2ccc3c(c2)c(C)c(C)n3Cc2ccccc2)cc1	none
CN1[C@@H](CCC(=O)NCc2ccco2)CNC(=O)[C@@H]2[C@H]1CCN2Cc1cccc(OC(F)(F)F)c1	none
CC(C)(C)c1nnc2n1C(C(=O)N1CCN(c3ncccn3)CC1)CC2 (configuration not stated)	none
CC1(c2ccccc2)N(Cc2ccccc2)C(=O)OC12CCN(C(=O)COc1ccccc1)CC2 (configuration not stated)	none
O=C1CC2(CCN(C(=O)c3ccccn3)C2)Nc2ccccc2N1 (configuration not stated)	none
O=C1CC2(CCN(CC3CC3)CC2)Oc2ccccc2N1	none
O=C(Nc1ccc(Cl)cc1)c1ccc(Cn2ccn3nc4c(c3c2=O)CCCC4)cc1	Pf Dd2 inh 8.91µM
CNC(=O)c1noc([C@@H]2CC(F)(F)CN2Cc2cnn(C(C)C)c2)n1	none
CCc1nc(-c2nnn3c2COC(c2ccc(OC)cc2)C3)no1 (configuration not stated)	none
CC(C)c1cccc(NC(=O)CN2C(=O)C(c3ccccc3)=NC2(C)C)c1	none
CCN(CC)c1cc(C)c2cc(NC(=O)/C=C/c3ccccc3Cl)ccc2n1	Pf Dd2 inh 10µM
COc1ccc(CNC(=O)[C@@H]2C[C@@H](c3ccc(F)cc3)N(Cc3ccccc3)C2)cc1OC	none
CN(C)c1cccc(C(=O)Nc2nc3ccc(S(=O)(=O)N4CCCC4)cc3s2)c1	Pf Dd2 inh 12.6µM
CCOc1ccc2c(c1)c(=O)c(S(=O)(=O)c1ccc(CC)cc1)cn2Cc1cccc(Cl)c1	Pf Dd2 inh 10µM
Cc1ccc(C(=O)N2C[C@@H]3CCCN4CCC[C@@H]([C@H]34)[C@H]2CCCC(=O)Nc2ccccc2)cc1	none
Cc1nc(-c2ccccc2OC2CN(C(=O)c3cnn(C)c3)C2)no1	none
O=C([C@@H]1C[C@H](Oc2ccccc2)CN1C(=O)CC1CCCC1)N1CCOCC1	none
COc1cc(Nc2nc(SCc3cccc(Cl)c3)nc3ccccc23)cc(OC)c1	Pf Dd2 inh 10µM
Cn1ccnc1CN1CCNc2cc(Nc3ccccc3)ncc2C1	none
CCC1c2nccn2CCCN1C(=O)c1ccc2c(c1)OCO2 (configuration not stated)	none
COc1nc2c(cc1CNC(=O)CC1CCC(=O)N1)C(=O)N(C1CCCC1)C2 (configuration not stated)	none
COC[C@@H]1CN(S(=O)(=O)c2cc(F)cc(F)c2)C[C@H]1C(N)=O	none
CC(=O)Oc1c(-c2ccc(NC(=O)c3ccco3)cc2)c(C2CC2)nn1-c1cccc(C)c1	none
O=C(c1cccc(Cl)c1)N1CCN(C(=O)c2nnn3c2COC(c2ccccc2)C3)CC1 (configuration not stated)	none
Cc1cccc(NC(=O)Cc2csc(COc3cccc(C)c3)n2)c1	none
CN(C)c1ccc(CN2CCC3(COc4ccccc4C(=O)N3)C2)cc1 (configuration not stated)	none
Cc1nn(C)cc1CN(C)CC1(O)CCCN(Cc2ccc(F)cc2)C1=O (configuration not stated)	none
O=C(NCC(F)F)C1CCCN(c2nc3ncccc3o2)C1 (configuration not stated)	none
O=C(NC1CCCc2c1[nH]c1ccccc21)c1n[nH]c2c1CCCC2 (configuration not stated)	none

Compound activity deposited in PubChem by National Center for Advancing Translational Sciences (NCATS).
